The record followed here is PubChem BioAssay (NCI).

Assay [1] can be described thus: NCI Yeast Anticancer Drug Screen. Data for the rad50 strain (AID 155).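 Note: 0% = growth of vehicle-only cultures of the same strain.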 To be noted: S. cerevisiae rad50 strain growth inhibition; at 50.0 µM; stronger effect = higher value. The method, boiled down:
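Yeast carrying a defined DNA repair defect were exposed to test compounds, and growth was compared with vehicle-treated controls to give percent inhibition.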

Assay [2] is described as follows: NCI Yeast Anticancer Drug Screen. Data for the mec2-1 strain (AID 157). To be noted: S. cerevisiae mec2-1 strain, at 50.0 µM, stronger effect = higher value. The method, boiled down: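 Each compound was tested on mec2-1 yeast, a strain altered in DNA damage repair or cell cycle control. Growth inhibition is reported relative to vehicle.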
A short description of assay [3]: NCI Yeast Anticancer Drug Screen. Data for the sgs1 mgt1 strain (AID 161).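 Note: 0% = growth of cultures given vehicle only.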 To be noted: S. cerevisiae sgs1 mgt1 strain, at 50.0 µM, stronger effect = higher value. The method, boiled down:
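Mutant yeast exposed to compound; growth scored against vehicle-only wells.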

Assay [4] in a line: NCI Yeast Anticancer Drug Screen. Data for the cln2 rad14 strain (AID 165).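 Note: 0% = growth equal to vehicle treated cultures.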 Particulars: S. cerevisiae cln2 rad14 strain, at 50.0 µM, stronger effect = higher value. The method, boiled down:
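Test compounds were added to cln2 rad14 yeast cultures; inhibition of growth was then determined by comparison with vehicle treatment.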

Assay [5] can be described thus: NCI Yeast Anticancer Drug Screen. Data for the bub3 strain (AID 167). To be noted: S. cerevisiae bub3 mutant strain, at 50.0 µM, stronger effect = higher value. The method, boiled down: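 Compounds were applied to a genetically altered yeast strain carrying a cell-cycle control defect. Growth inhibition was scored against vehicle-treated controls.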
The nature of assay [6]: NCI Yeast Anticancer Drug Screen. Data for the mlh1 rad18 strain (AID 175). To be noted: S. cerevisiae mlh1 rad18 strain growth inhibition; at 50.0 µM; stronger effect = higher value. The method, boiled down:
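Inhibition values reflect reduced growth of mutant yeast versus vehicle-treated controls following compound exposure; the mutations affect DNA damage repair.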

The structures appear in SMILES notation. About 79,000 compounds went through this panel and 15% of them were active in at least one assay; those are over-represented in the sample as a whole. A number with no mark means an inactive call. Active and inactive are the calls of the source. Cut-off read from the data, not from the text of the source: active = growth inhibition above about 70%; inactive = the rest.

As for `NNC(=O)c1c(-c2cccnc2)cnc2ccccc12`, the growth inhibition is -29.4% in assay [1]; -20.6% in assay [2]; -29.3% in assay [3]; -6.8% in assay [4]; -4.8% in assay [5]; -31.4% in assay [6].
As for `Cc1cn(C2CCCCC2O)c(=O)[nH]c1=O` (stereo not drawn), the growth inhibition in assay [1] is -15.8%; in assay [2], -14%; in assay [3], -2.85%; in assay [4], 12.6%; in assay [5], -15.1%; in assay [6], -16.9%.
Consider `Nc1ccc2ccc(NS(=O)(=O)N3CCCCC3)cc2c1`, for which the growth inhibition in assay [1] was 31.8%; in assay [2], 46.9%; in assay [3], 43.1%; in assay [4], 52.6%; in assay [5] it was 18.5%; in assay [6], 50.9%.
Consider `CN(C)c1ncnc2c1cnn2-c1ccccc1`, for which the growth inhibition is -4.45% in assay [1]; -4.35% in assay [2]; 0.2% in assay [3]; -40.8% in assay [4]; -0.25% in assay [5]; -3.15% in assay [6].
In the case of `CCOC(=O)C1=CC(=O)CC(C)(C)O1`, the growth inhibition in assay [1] was -2.6%; in assay [2] it was 7.55%; in assay [3], -1.65%; in assay [4], -5.75%; in assay [5] it was -0.8%; in assay [6], 1.95%.
As for `CS(=O)(=O)c1nsc(N)n1`, the growth inhibition in assay [1] is -14%; in assay [2] it was -8.6%; in assay [3], -5.25%; in assay [4], 2.15%; in assay [5], -0.1%; in assay [6], 2.7%.
`Cc1ccccc1NC(=O)CC(=O)N1N=C(N(CCC#N)c2ccccc2Cl)CC1c1ccccc1` (stereo not drawn): the growth inhibition in assay [1] is 4.1%; in assay [2], -10%; in assay [3], -39.3%; in assay [4] it was 16.4%; in assay [5], -10.1%; in assay [6], -8.3%.
Turning to `Cc1ccccc1C=O`, the growth inhibition in assay [1] is -2.75%; in assay [2] it was -32.6%; in assay [3], 5.15%; in assay [4], -3.35%; in assay [5] it was -0.2%; in assay [6], -0.85%.
On to `CCOC(=O)COc1c(C)cccc1C`, for which the growth inhibition was 17.6% in assay [1]; 5.45% in assay [2]; -2.5% in assay [3]; 14.8% in assay [4]; 32.5% in assay [5]; 12.5% in assay [6].
On to `COc1ccc(CCNC(=O)Cc2ccc(Cl)cc2)cc1OC`, for which the growth inhibition in assay [1] was 3.65%; in assay [2], -4.65%; in assay [3] it was -9.7%; in assay [4], 4.2%; in assay [5], -5.75%; in assay [6], 0.2%.
As for `CC(C)NC(=O)C1CC2C=CC1C2` (stereo not drawn), the growth inhibition in assay [1] was 7.7%; in assay [2], 1.3%; in assay [3] it was 1.75%; in assay [4] it was 3.25%; in assay [5], -9.85%; in assay [6], 14.8%.
For `CN1C(=O)CNS1(=O)=O`, the growth inhibition in assay [1] is -1.45%; in assay [2] it was 9.6%; in assay [3] it was -4.35%; in assay [4], -11.1%; in assay [5], 4.6%; in assay [6], 7.3%.
On to `CC(=O)OCc1ccc([N+](=O)[O-])cc1`, for which the growth inhibition is -1.65% in assay [1]; 0.25% in assay [2]; -8.8% in assay [3]; 8.05% in assay [4]; -6.05% in assay [5]; 6.1% in assay [6].
As for `C[N+](C)(C)N=C1CCCCC1`, the growth inhibition in assay [1] is 10.9%; in assay [2] it was -3.6%; in assay [3] it was -11.3%; in assay [4], 7.5%; in assay [5], -2.6%; in assay [6] it was -16.8%.
For the compound `Nc1[nH][nH]c(=O)c1N=Nc1ccccc1`, the growth inhibition in assay [1] was -7.75%; in assay [2] it was -8.95%; in assay [3] it was -1.15%; in assay [4], -6.6%; in assay [5], 8.4%; in assay [6] it was 5.15%.
Consider `[N-]=[N+]=NCC1OCC(O)C(OCc2ccccc2)C1OCc1ccccc1` (stereo not drawn), for which the growth inhibition is -8.6% in assay [1]; -10.4% in assay [2]; -3.75% in assay [3]; -11.8% in assay [4]; -10.4% in assay [5]; 3.3% in assay [6].
Regarding `Cc1ccc(NC(=O)N2CC2C)cc1NC(=O)N1CC1C` (stereo not drawn), the growth inhibition is 2.4% in assay [1]; 5.55% in assay [2]; -7.05% in assay [3]; 17.3% in assay [4]; 6.9% in assay [5]; -9.45% in assay [6].
Turning to `O=C(O)CCCc1ccc2c(c1)-c1ccccc1S2=O` (stereo not drawn), the growth inhibition in assay [1] was 0.65%; in assay [2], 3.8%; in assay [3], 1.25%; in assay [4], -3.6%; in assay [5] it was -4%; in assay [6], 13.1%.
Turning to `Cc1ccc(S(=O)(=O)N2CCC(C(=O)N3CCCC3)(c3cccc(C)c3)CC2)cc1`, the growth inhibition in assay [1] was -55.5%; in assay [2], -35.4%; in assay [3] it was -46.4%; in assay [4] it was 0.1%; in assay [5], -38.5%; in assay [6], -43.1%.
On to `Cc1ccc(NC(=S)NCCc2ccccn2)cc1C`, for which the growth inhibition is 29.2% in assay [1]; 13.8% in assay [2]; 28.9% in assay [3]; 1.45% in assay [4]; 21.3% in assay [5]; 21.6% in assay [6].
As to `Cc1ccccc1-n1c(SCC(=O)NC(=O)Nc2cccc(Cl)c2)nc2c(Br)cc(Br)cc2c1=O`, the growth inhibition in assay [1] is -22.9%; in assay [2], -5.5%; in assay [3], 0.1%; in assay [4] it was -16.1%; in assay [5], -12.6%; in assay [6] it was -2.75%.
Consider `O=[N+]([O-])c1ccc(N/N=C/C2CCCCCC2)c([N+](=O)[O-])c1`, for which the growth inhibition in assay [1] was 11.4%; in assay [2], 13.6%; in assay [3] it was -0.75%; in assay [4], -147%; in assay [5], -14.7%; in assay [6], 4%.
With `O=C(NC1CCCN1C(=O)/C=C\c1ccccc1)OCc1ccccc1` (stereo not drawn), the growth inhibition is -8.95% in assay [1]; -4.95% in assay [2]; -13.7% in assay [3]; -62.5% in assay [4]; 0.6% in assay [5]; -12.3% in assay [6].
On to `COc1ccc(/C=C/C(=O)C(C)(C)CN2CCCCC2)cc1`, for which the growth inhibition was 39.9% in assay [1]; 24.9% in assay [2]; 20.5% in assay [3]; 37.8% in assay [4]; 36.5% in assay [5]; 39.2% in assay [6].
Turning to `O=[N+]([O-])c1ccc(F)cc1`, the growth inhibition in assay [1] was -1.3%; in assay [2] it was 5.25%; in assay [3], 2.3%; in assay [4] it was -17.4%; in assay [5], 7.15%; in assay [6] it was 4.75%.
Turning to `O=C1NNC2(C(=O)N1)c1ccccc1-c1ccccc12`, the growth inhibition in assay [1] was 8.5%; in assay [2], -19.5%; in assay [3] it was 28.1%; in assay [4], 24.9%; in assay [5] it was 1.65%; in assay [6], 15.2%.
On to `CC(c1ccc(O)cc1)c1cc2c(cc1OCCO)OCO2` (stereo not drawn), for which the growth inhibition in assay [1] was 99.3% (active); in assay [2], 99% (active); in assay [3], 99.4% (active); in assay [4], 99.3% (active); in assay [5] it was 99.5% (active); in assay [6], 99.1% (active).
`CC1(C)C2CC=C(CCO)C1C2` (stereo not drawn): the growth inhibition in assay [1] is -2.85%; in assay [2] it was -5.8%; in assay [3] it was 2.05%; in assay [4], -20.6%; in assay [5], 0.05%; in assay [6] it was -21.4%.
On to `C1CSCC2(COC2)CS1`, for which the growth inhibition was 13% in assay [1]; 13.6% in assay [2]; -9.65% in assay [3]; 5% in assay [4]; -1.55% in assay [5]; 14.2% in assay [6].
Turning to `CC(CCc1ccccc1)N(C)C(=O)CNC(=O)CN1C(=O)c2ccccc2C1=O` (stereo not drawn), the growth inhibition was -18.9% in assay [1]; 1.35% in assay [2]; 6.85% in assay [3]; -1.25% in assay [4]; -15.1% in assay [5]; -6.9% in assay [6].
For the compound `CN(C)CC(CN(C)C)C(=O)O`, the growth inhibition in assay [1] is -0.2%; in assay [2], 2.75%; in assay [3], -13.3%; in assay [4] it was 22%; in assay [5] it was -6.25%; in assay [6], -15.7%.
For `Nc1cccc(S(=O)(=O)Nc2c(N)nc(SCC(=O)O)[nH]c2=O)c1`, the growth inhibition in assay [1] was -15%; in assay [2], -15.8%; in assay [3] it was -19.7%; in assay [4], -9.3%; in assay [5], 11.9%; in assay [6], 21.6%.
For the compound `O=C1CCCCC1CO` (stereo not drawn), the growth inhibition in assay [1] was -0.1%; in assay [2], 1.5%; in assay [3], -0.65%; in assay [4] it was -5.5%; in assay [5], 1.4%; in assay [6] it was 2.3%.
Take `COC(=O)/C(=C\c1ccc(N(CCC#N)CCC#N)cc1)NC(=O)c1cc([N+](=O)[O-])ccc1Cl`: the growth inhibition in assay [1] was -0.55%; in assay [2], -3.65%; in assay [3] it was -16.1%; in assay [4] it was 5.65%; in assay [5] it was -21.6%; in assay [6] it was -3.4%.
On to `CC(=O)NC1=NN(C(C)=O)C(C)(c2ccccc2)S1=O` (stereo not drawn), for which the growth inhibition in assay [1] was 9.65%; in assay [2] it was -1.25%; in assay [3], 3.7%; in assay [4], 10%; in assay [5] it was -3.95%; in assay [6], 14.7%.
`CCCCOCCOC(=O)c1ccccc1C(=O)OCCOCCCC`: the growth inhibition in assay [1] is -5.75%; in assay [2], -42.4%; in assay [3] it was -49.4%; in assay [4], -49%; in assay [5], -23.1%; in assay [6] it was -25%.
In the case of `O=c1ccn2c(n1)OC1CC2OC1COC(c1ccccc1)(c1ccccc1)c1ccccc1` (stereo not drawn), the growth inhibition in assay [1] was -8.8%; in assay [2], 4.15%; in assay [3] it was 12.2%; in assay [4] it was -17.4%; in assay [5], 3.6%; in assay [6], 10.3%.
Consider `CCCCCC(=O)Oc1ccccc1OC`, for which the growth inhibition is -8.1% in assay [1]; -5.55% in assay [2]; 1.15% in assay [3]; -29.4% in assay [4]; -7.85% in assay [5]; -7.9% in assay [6].
